In PubChem BioAssay (EPA / NIEHS):
Calls of active or inactive are those of the source. The calls were made as follows: active = hit-call score of the fitted dose curve at least 0.9, where 1 is the maximum; inactive = score below 0.9.

Experiments:
[1] = ATG_GLI_CIS: Attagene CIS-FACTORIAL HepG2 Assay for human Zinc Finger Protein GLI1 (AID 2282945); conditions: HepG2, Attagene cis-factorial reporter mRNA, GLI element; actives raise or lower the signal
Summary of the method: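 Bidirectional curve fits relative to DMSO, using reporter mRNA levels from RT-PCR plus capillary electrophoresis. Cells were HepG2 transiently carrying cis-regulated reporter constructs, harvested 24 h after dosing.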

[2] = target: Bile acid receptor (Homo sapiens) (UniProt Q96RI1); experiment: ATG_IR1_CIS: Attagene CIS-FACTORIAL HepG2 Assay for human Nuclear Receptor Subfamily 1 Group H Member 4 (NR1H4), IR1 submotif (AID 2282946); conditions: IR1 reporter transcription, actives raise or lower the signal
Bile acid receptor (Homo sapiens), sequence (Q96RI1 whole entry, looked up): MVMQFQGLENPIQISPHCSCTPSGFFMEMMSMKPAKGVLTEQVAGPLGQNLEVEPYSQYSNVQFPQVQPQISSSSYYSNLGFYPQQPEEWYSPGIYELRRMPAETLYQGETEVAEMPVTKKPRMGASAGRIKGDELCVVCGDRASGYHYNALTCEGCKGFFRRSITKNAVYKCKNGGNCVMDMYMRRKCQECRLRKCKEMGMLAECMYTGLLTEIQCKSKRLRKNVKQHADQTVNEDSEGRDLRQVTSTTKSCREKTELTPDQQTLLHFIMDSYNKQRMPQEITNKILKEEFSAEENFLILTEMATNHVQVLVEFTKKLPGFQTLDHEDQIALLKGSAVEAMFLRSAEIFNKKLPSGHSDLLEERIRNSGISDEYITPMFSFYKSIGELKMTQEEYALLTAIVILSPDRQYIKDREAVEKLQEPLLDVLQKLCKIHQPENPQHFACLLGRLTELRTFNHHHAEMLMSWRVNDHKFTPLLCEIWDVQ
Summary of the method: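 HepG2 cells transiently transfected with multiplexed cis-element reporter units read endogenous transcription factor activity. After 24 h compound exposure, reporter mRNA was quantified by RT-PCR, fluorescent labelling, HpaI digestion and capillary electrophoresis; bidirectional fitting versus DMSO baseline.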

[3] = ATG_GRE_CIS: Attagene CIS-FACTORIAL HepG2 Assay for human Glucocorticoid Response Elements (GRE) (AID 2282947); conditions: HepG2 GRE cis-reporter, Attagene multiplex mRNA; actives raise or lower the signal
Summary of the method: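 Multiplexed cis-reporter mRNA induction, HepG2, 24 h post-dose. RT-PCR, FAM-labelled, HpaI-digested amplicons by CE. Bidirectional fit vs DMSO.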

[4] = ATG_M_32_CIS: Attagene CIS-FACTORIAL HepG2 Assay for M32 Transcription Factor (Internal Marker) (AID 2282949); conditions: HepG2 Attagene cis-factorial M32 reporter, mRNA; actives raise or lower the signal;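 also: background control marker of the multiplexed CIS panel rather than a real target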
Summary of the method: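 Using DMSO as baseline, bidirectional curve fits were applied to reporter mRNA signals. These came from transiently transfected HepG2 cells exposed for 24 h, with RNA analysed by RT-PCR, FAM primer extension, HpaI digestion and CE.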

[5] = ATG_M_06_CIS: Attagene CIS-FACTORIAL HepG2 Assay for M06 Transcription Factor (Internal Marker) (AID 2282950); conditions: HepG2 Attagene CIS-FACTORIAL M06 internal marker reporter; actives raise or lower the signal
Summary of the method: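 Cells (HepG2, transiently carrying cis-driven reporter units) receive chemical for 24 h before RNA isolation. Reporter cDNA is PCR-amplified, FAM-labelled by primer extension, HpaI-digested and sized on a capillary analyser.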

[6] = target: Hypoxia-inducible factor 1-alpha (Homo sapiens) (UniProt Q16665); experiment: ATG_HIF1a_CIS: Attagene CIS-FACTORIAL HepG2 Assay for human Hypoxia Inducible Factor 1 (HIF1A) (AID 2282951); conditions: HepG2 Attagene cis-factorial HIF1a reporter transcription; actives raise or lower the signal
Hypoxia-inducible factor 1-alpha (Homo sapiens), sequence (Q16665 whole entry, looked up): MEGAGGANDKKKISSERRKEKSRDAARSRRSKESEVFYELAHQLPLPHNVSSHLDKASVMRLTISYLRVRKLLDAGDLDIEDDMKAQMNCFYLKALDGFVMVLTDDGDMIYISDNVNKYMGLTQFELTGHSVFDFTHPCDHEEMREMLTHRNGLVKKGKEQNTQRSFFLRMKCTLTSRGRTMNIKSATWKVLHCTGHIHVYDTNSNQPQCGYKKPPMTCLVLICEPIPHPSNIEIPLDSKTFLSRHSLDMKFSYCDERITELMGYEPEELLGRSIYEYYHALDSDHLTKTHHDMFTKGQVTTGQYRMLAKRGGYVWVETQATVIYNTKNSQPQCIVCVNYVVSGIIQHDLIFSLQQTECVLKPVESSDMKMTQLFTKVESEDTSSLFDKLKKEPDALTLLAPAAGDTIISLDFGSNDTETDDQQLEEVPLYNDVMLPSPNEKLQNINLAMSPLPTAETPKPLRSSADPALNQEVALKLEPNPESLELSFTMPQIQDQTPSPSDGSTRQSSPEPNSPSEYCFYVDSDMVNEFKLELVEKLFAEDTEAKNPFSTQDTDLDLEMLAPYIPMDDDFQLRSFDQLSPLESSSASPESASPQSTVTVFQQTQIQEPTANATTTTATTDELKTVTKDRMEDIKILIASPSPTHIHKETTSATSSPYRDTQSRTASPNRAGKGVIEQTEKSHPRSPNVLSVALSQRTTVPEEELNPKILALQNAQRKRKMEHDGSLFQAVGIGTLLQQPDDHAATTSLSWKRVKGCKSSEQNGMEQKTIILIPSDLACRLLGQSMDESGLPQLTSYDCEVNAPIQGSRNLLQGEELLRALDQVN
Summary of the method: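 RT-PCR/capillary electrophoresis fluorescence readout of reporter transcripts from endogenous-TF-driven cis elements in transfected HepG2 cells, 24 h exposure; activity fitted in both directions against DMSO controls.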

[7] = target: Hepatocyte nuclear factor 6 (Homo sapiens) (UniProt Q9UBC0); experiment: ATG_HNF6_CIS: Attagene CIS-FACTORIAL HepG2 Assay for human Hepatocyte Nuclear Factor 6 (HNF6) (AID 2282952); conditions: HepG2 Attagene cis-factorial HNF6 reporter transcription; actives raise or lower the signal
Hepatocyte nuclear factor 6 (Homo sapiens), sequence (Q9UBC0 whole entry, looked up, the tested form may be a part): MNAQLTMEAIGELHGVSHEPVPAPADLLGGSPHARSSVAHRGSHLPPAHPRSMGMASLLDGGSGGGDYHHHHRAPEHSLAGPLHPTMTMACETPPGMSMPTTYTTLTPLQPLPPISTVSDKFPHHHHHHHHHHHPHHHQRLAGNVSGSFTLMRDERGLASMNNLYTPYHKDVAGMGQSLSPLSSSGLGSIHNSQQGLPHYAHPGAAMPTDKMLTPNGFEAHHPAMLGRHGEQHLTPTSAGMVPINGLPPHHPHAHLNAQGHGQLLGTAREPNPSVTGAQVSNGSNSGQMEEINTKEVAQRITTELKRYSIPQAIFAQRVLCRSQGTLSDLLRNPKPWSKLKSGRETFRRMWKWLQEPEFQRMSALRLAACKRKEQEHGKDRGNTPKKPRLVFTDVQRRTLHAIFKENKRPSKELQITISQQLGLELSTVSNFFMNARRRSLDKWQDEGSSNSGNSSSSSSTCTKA
Summary of the method: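 First, HepG2 cells were transfected with the multiplexed cis reporter library and dosed with chemical for 24 h. Next, RNA was reverse-transcribed, PCR-amplified and fluorescently labelled. Finally, HpaI-digested fragments were read by capillary electrophoresis.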

[8] = target: Paired box protein Pax-6 (Homo sapiens) (UniProt P26367); experiment: ATG_Pax6_CIS: Attagene CIS-FACTORIAL HepG2 Assay for human Paired Box 6 (PAX6) (AID 2282956); conditions: HepG2 CIS-FACTORIAL PAX6 reporter transcription, RNA readout; actives raise or lower the signal
Paired box protein Pax-6 (Homo sapiens), sequence (P26367 whole entry, looked up): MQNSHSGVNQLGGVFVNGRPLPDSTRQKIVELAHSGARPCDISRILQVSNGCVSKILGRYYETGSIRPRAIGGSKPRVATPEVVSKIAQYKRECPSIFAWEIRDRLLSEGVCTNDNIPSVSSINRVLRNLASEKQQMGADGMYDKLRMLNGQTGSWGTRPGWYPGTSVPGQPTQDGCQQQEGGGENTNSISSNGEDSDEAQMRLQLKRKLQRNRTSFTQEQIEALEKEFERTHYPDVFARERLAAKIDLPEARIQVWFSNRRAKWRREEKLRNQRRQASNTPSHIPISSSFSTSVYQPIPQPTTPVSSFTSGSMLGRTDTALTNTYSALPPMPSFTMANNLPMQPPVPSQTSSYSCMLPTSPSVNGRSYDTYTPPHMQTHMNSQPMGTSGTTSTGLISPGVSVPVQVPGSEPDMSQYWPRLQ
Summary of the method: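 Values derive from bidirectional curve fitting of reporter mRNA signal relative to DMSO. HepG2 cells bearing transfected cis-regulated MRTUs were exposed for 24 h; transcripts were read by RT-PCR and capillary electrophoresis.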

[9] = ATG_PXRE_CIS: Attagene CIS-FACTORIAL HepG2 Assay for human Pregnane X Receptor Element (PXRE) (AID 2282957); conditions: HepG2 Attagene CIS-FACTORIAL PXRE reporter, mRNA; actives raise or lower the signal
Summary of the method: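 After a 24 h chemical incubation, total RNA from transfected HepG2 cells was reverse-transcribed and reporter cDNA amplified, FAM-labeled, HpaI-digested and sized by capillary electrophoresis. DMSO served as baseline for bidirectional curve fitting.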

[10] = ATG_PPRE_CIS: Attagene CIS-FACTORIAL HepG2 Assay for human Peroxisome Proliferator-activated Response Element (PPRE) (AID 2282958); conditions: HepG2 PPRE cis-element reporter, Attagene transcription factor profiling; actives raise or lower the signal
Summary of the method: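 Read-out: fluorescent reporter mRNA fragments resolved by capillary electrophoresis after RT-PCR. HepG2 cells carried transiently transfected PPRE-driven cis reporter constructs and were dosed for 24 h; gain or loss of signal fitted relative to DMSO.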

[11] = ATG_RORE_CIS: Attagene CIS-FACTORIAL HepG2 Assay for human RAR-related Orphan Receptor Element (RORE) (AID 2282959); conditions: HepG2 Attagene cis-factorial RORE reporter, mRNA; actives raise or lower the signal
Summary of the method: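 Readout: fluorescent reporter mRNA by RT-PCR plus capillary electrophoresis, 24 h after dosing transfected HepG2 cells. Endogenous transcription factor activity on a cis promoter element is measured. Gain or loss of signal fitted against DMSO.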

[12] = ATG_Sox_CIS: Attagene CIS-FACTORIAL HepG2 Assay for human SRY-box transcription factor (SOX) (AID 2282960); conditions: HepG2 Attagene cis-factorial SOX reporter, mRNA; actives raise or lower the signal
Summary of the method: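 Read-out: fluorescent RT-PCR products of SOX1-linked reporter transcripts resolved by capillary electrophoresis, fitted bidirectionally against DMSO. Transiently transfected HepG2 cells, 24 h after chemical exposure, endogenous transcription factor activity.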

[13] = target: Transcription factor Sp1 (Homo sapiens) (UniProt P08047); experiment: ATG_Sp1_CIS: Attagene CIS-FACTORIAL HepG2 Assay for human Specificity Protein 1 (Sp1) (AID 2282961); conditions: HepG2 Sp1 cis-reporter transcription, actives raise or lower the signal
Transcription factor Sp1 (Homo sapiens), sequence (P08047 whole entry, looked up): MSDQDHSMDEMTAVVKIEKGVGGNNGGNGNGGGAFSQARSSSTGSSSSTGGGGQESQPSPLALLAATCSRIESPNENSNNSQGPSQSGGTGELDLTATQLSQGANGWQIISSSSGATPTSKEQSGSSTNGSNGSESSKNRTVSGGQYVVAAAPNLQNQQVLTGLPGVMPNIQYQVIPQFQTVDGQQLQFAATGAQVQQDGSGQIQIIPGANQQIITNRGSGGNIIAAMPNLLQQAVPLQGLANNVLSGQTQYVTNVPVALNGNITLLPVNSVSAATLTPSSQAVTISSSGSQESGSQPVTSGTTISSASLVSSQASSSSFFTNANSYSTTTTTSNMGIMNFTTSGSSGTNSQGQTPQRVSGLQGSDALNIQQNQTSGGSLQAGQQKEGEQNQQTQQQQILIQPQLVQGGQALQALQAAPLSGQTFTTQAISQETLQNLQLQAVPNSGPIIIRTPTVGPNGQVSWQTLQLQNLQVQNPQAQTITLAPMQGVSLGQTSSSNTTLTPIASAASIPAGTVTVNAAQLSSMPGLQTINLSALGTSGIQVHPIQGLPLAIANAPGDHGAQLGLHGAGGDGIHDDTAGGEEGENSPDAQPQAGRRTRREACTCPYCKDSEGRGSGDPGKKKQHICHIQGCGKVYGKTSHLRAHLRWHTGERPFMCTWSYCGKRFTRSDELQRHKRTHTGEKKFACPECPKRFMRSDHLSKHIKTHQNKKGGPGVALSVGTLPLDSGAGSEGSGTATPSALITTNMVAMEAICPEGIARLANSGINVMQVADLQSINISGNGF
Summary of the method: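 Read-out: fluorescence of 6-FAM-labeled, HpaI-digested RT-PCR products separated by capillary electrophoresis. HepG2 cells carried transfected cis-element reporter units and were exposed to chemicals for 24 h; gain or loss of signal fitted relative to DMSO.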

[14] = ATG_SREBP_CIS: Attagene CIS-FACTORIAL HepG2 Assay for human Sterol Regulatory Element Binding (SREBP) (AID 2282962); conditions: HepG2 Attagene cis-factorial SREBP reporter, mRNA; actives raise or lower the signal
Summary of the method: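 Values derive from bidirectional curve fitting with DMSO as baseline. The underlying measurement is reporter mRNA from cis-element-regulated units in transiently transfected HepG2, quantified by RT-PCR and capillary electrophoresis after 24 h exposure.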

[15] = target: Signal transducer and activator of transcription 3 (Homo sapiens) (UniProt P40763); experiment: ATG_STAT3_CIS: Attagene CIS-FACTORIAL HepG2 Assay for human Signal Transducer and Activator of Transcription 3 (STAT3) (AID 2282963); conditions: HepG2, Attagene cis-factorial STAT3 reporter transcription; actives raise or lower the signal
Signal transducer and activator of transcription 3 (Homo sapiens), sequence (P40763 whole entry, looked up): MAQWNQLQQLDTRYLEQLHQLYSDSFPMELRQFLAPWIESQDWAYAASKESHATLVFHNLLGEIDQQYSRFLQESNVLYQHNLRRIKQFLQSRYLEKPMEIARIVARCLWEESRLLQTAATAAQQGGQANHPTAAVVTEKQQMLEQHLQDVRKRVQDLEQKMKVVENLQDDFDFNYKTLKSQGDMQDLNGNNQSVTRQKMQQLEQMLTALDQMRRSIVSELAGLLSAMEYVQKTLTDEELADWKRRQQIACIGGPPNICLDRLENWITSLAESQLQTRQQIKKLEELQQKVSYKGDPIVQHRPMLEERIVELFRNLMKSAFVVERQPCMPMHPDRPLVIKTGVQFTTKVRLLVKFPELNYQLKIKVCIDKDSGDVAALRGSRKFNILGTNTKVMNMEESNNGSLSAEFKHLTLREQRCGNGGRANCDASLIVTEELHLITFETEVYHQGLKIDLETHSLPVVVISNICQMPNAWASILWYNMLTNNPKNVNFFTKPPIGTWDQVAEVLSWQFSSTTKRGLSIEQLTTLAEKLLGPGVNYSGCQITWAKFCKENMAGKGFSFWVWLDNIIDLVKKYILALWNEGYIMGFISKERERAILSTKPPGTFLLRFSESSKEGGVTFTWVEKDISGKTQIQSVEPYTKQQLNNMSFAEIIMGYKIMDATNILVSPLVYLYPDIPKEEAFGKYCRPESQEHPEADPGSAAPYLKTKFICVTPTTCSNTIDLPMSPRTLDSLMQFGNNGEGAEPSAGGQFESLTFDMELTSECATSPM
Summary of the method: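 Cis-factorial format: endogenous transcription factors in HepG2 drive transfected reporter units. After 24 h treatment, reporter RNA was reverse-transcribed, amplified, FAM-labelled and HpaI-digested before CE analysis; activity scored in both directions against DMSO.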

[16] = ATG_ISRE_CIS: Attagene CIS-FACTORIAL HepG2 Assay for human Interferon Regulatory Factor 1 (IRF1) binding to an Interferon-Stimulated Response Element (ISRE) (AID 2282948); conditions: HepG2 ISRE cis-reporter (Attagene), mRNA transcription readout; actives raise or lower the signal
Summary of the method: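 Signal reflects induction or loss of ISRE-linked reporter mRNA in transiently transfected HepG2 cells after a 24 h treatment, detected by fluorescent RT-PCR fragments on capillary electrophoresis and normalised to DMSO.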

[17] = target: Heat shock factor protein 1 (Homo sapiens) (UniProt Q00613); experiment: ATG_HSE_CIS: Attagene CIS-FACTORIAL HepG2 Assay for human Heat Shock Transcription Factor 1 (HSE) (AID 2282953); conditions: HepG2 HSE cis-reporter, Attagene RNA transcription; actives raise or lower the signal
Heat shock factor protein 1 (Homo sapiens), sequence (Q00613 whole entry, looked up): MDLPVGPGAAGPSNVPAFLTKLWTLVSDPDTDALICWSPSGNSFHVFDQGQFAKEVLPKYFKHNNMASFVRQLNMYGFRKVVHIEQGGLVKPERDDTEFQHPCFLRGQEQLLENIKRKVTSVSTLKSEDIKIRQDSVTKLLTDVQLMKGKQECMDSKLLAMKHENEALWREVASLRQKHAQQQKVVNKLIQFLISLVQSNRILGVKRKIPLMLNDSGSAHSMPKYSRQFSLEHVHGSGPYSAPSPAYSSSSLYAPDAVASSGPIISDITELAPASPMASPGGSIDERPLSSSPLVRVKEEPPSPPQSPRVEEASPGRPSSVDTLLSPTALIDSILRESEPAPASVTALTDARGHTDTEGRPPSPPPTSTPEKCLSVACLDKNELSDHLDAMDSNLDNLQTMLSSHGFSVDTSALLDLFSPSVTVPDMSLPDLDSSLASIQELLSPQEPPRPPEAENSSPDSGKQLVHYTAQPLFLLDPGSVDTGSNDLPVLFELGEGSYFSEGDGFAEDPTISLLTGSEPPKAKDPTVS
Summary of the method: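 Liver-derived HepG2 cells carry transiently introduced multiple reporter units governed by cis promoters. Reporter RNA measured 24 h post-dose through reverse transcription, PCR amplification, fluorescent labelling and capillary electrophoresis, normalised to DMSO.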

[18] = ATG_MRE_CIS: Attagene CIS-FACTORIAL HepG2 Assay for human Metal Responsive Element (MRE) (AID 2282954); conditions: HepG2 MRE cis-reporter transcription, Attagene multiplex; actives raise or lower the signal
Summary of the method: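 Multiplexed cis-reporter assay in human HepG2 liver cells, 24 h incubation with test chemical. Reporter transcripts measured by RT-PCR and capillary electrophoresis; values from bidirectional curve fitting versus DMSO.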

[19] = ATG_PBREM_CIS: Attagene CIS-FACTORIAL HepG2 Assay for human Phenobarbital-responsive Enhancer Module (PBREM) (AID 2282955); conditions: HepG2 PBREM cis-reporter, Attagene multiplexed transcription; actives raise or lower the signal
Summary of the method: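 Reporter mRNA read by RT-PCR, 6-FAM primer extension, HpaI digestion and capillary electrophoresis. Transfected HepG2 cells, 24 h compound exposure. Gain or loss of signal fitted bidirectionally relative to DMSO baseline.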

[20] = ATG_TA_CIS: Attagene CIS-FACTORIAL HepG2 Assay for human TA Basal Promoter (AID 2282964); conditions: HepG2 Attagene CIS-factorial TA basal promoter reporter; actives raise or lower the signal
Summary of the method: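 Background internal-marker endpoint from a 52-component HepG2 cis-reporter panel. Cells treated 24 h; reporter transcripts quantified via RT-PCR and CE fluorescence against DMSO baseline.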

Measured: outcome

CC(CO)(CO)[N+](=O)[O-]
not listed: [16] | [17] | [18] | [19] | [20]
inactive: all other assays above

CCCCOCC(C)OCC(C)O (configuration not stated)
not listed: [3]
inactive: all other assays above

C1=COCCC1
not listed: [17] | [19]
inactive: all other assays above
